Screens (PubChem)
Compounds with a hit are over-represented: about 4.8% of the library has one in this group of screens.
tim10-1 inh: inhibits growth of tim10-1 mutant yeast; S. cerevisiae tim10-1 ts strain growth, BacTiter-Glo, 24 h; inhibition, % at 20 µM; actives 2.2% (n = 330,000);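 active = inhibition of at least 40%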;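 note: mutant grown at 25 °C; 0% = DMSO wells with yeast and 100% = wells holding no yeast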
tim23-1 inh: inhibits growth of tim23-1 mutant yeast; S. cerevisiae tim23-1 growth, BacTiter-Glo luminescence, 24 h; inhibition, % at 20 µM; AID 463212; actives 1.3% (n = 330,000);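 active = growth inhibition of the mutant yeast at or above 50%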;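 note: temperature-sensitive mutant grown at 25 °C; plate controls were DMSO-treated mutant yeast for no effect and medium wells lacking yeast for full effect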
TIM10 inh: growth inhibitors of TIM10 yeast strain | S. cerevisiae TIM10 strain growth, BacTiter-Glo luminescence, 24 h | inhibition, % at 10 µM | actives 1.4% (n = 330,000) | AID 463195;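 active = inhibition of 40% or more at the single tested concentration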;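 note: wild-type TIM10 isogenic control strain grown at permissive 25 °C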
SKKanGAS inh: blocks kanamycin growth of S. pyogenes SKKanGAS strain | BacTiter-Glo, 6 h | inhibition, % at 7.5 µM | actives 1.3% (n = 300,000);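 active = mean replicate score, as percent of positive control median, at least 50; inconclusive = mean below 50 but one replicate at or above 50; inactive = mean and every replicate below 50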;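 note: strain carries kanamycin resistance gene driven by streptokinase promoter and grows in 40 µg/ml kanamycin; loss of luminescence reflects streptokinase promoter inhibition or plain growth inhibition; 0% = median of DMSO wells and 100% = positive control at its reference dose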
PfHsp90 set2: inhibits growth of yeast expressing Plasmodium falciparum Hsp90 | actives 0.32% (n = 310,000) | S. cerevisiae expressing PfHsp90, BacTiter-Glo ATP, 48 h; yeast lacking PDR1 and PDR3 efflux regulators | AID 504621 | inhibition, % at 9.4 µM;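 active = every replicate shows inhibition above about 80%, whatever the replicate mean, limit read from the data; inconclusive = mean inhibition reaches the set limit but some replicate falls short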;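 note: 0% = DMSO neutral controls and 100% = 20 µM radicicol positive controls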
NALP1 inh: blocks the NALP1 inflammasome reconstituted in yeast | actives 0.61% (n = 280,000) | S. cerevisiae NALP1/ASC/caspase-1 growth, X-gal OD620, 72 h | AID 2071 | inhibition, % at 10 µM; in the data active = inhibition mostly above about 24%, no sharp cut-off; inactive = mostly below about 32%
tim23-1 conf: confirmation of tim23-1 mutant yeast growth inhibitors; shares compounds with tim23-1 inh; S. cerevisiae tim23-1 growth, BacTiter-Glo luminescence, 24 h; inhibition, % at 20 µM; actives 83% (n = 4,400); AID 463218;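 active = inhibition above about 39% in either of two replicate wells at 20 µM, limit read from the data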;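 note: temperature-sensitive tim23-1 mutant grown at 25 °C; 0% = DMSO wells with yeast and 100% = medium wells without yeast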
Starred values were filed as active, the others as inactive; ? = inconclusive; . = no result shown.

SMILES | tim10-1 inh | tim23-1 inh | TIM10 inh | SKKanGAS inh | PfHsp90 set2 | NALP1 inh | tim23-1 conf
O=C(Nc1nccs1)c1ccc(Cl)s1 | 25 | 70* | 30 | 5 | 13 | 1 | 57*
Cc1ccc(/C=N/n2c(C3CCCCC3)n[nH]c2=S)cc1 | 25 | 57* | 16 | 10 | 17 | -3 | 39
OCC(CO)(CO)N=Cc1cc(Br)ccc1O | 30 | 59* | 14 | 4 | -57 | -5 | 56*
Cn1c(=O)c2cn3ncccc3c2n(C)c1=O | . | . | . | 6 | . | 12 | .
Cc1ccc(COC(=O)c2cc(S(=O)(=O)N3CCOCC3)ccc2C)cc1 | 21 | 35 | 17 | . | . | . | .
N=c1oc2ccc([N+](=O)[O-])cc2cc1C(=O)NCc1ccccc1 | 26 | 59* | 15 | -3 | -2 | 3 | 56*
O=C(CCc1ccccc1)N[C@@H]1c2ccccc2CC[C@@H]1OCc1ccccc1 | 22 | 37 | 1 | . | 13 | . | .
O=C(N/N=C/C(Br)=C/c1ccccc1)c1ccccc1F | 0 | 69* | 37 | 3 | 28 | 24 | 51*
NC(=S)NNc1cccc2cccnc12 | 20 | 58* | 17 | 7 | -2 | -11 | 19
O=C(c1ccc(F)cc1F)N1CCC(N2CCC(C(=O)N3CCOCC3)CC2)CC1 | 0 | 10 | 10 | -1 | 15 | 12 | .
CCOC(=O)N1CCN(c2nnc(-c3ccccc3)c3ccccc23)CC1 | 29 | 33 | 4 | 2 | -17 | 14 | .
COc1ccc(C(=O)O/N=C(/c2ccccc2)c2ccncc2)cc1OC | 14 | 29 | 35 | 4 | 13 | 4 | .
COc1cc2c3c(c1)C(C)CC(C)(C)N3C(=O)C2=O (stereo unspecified) | 32 | 51* | -2 | 1 | 9 | -6 | 63*
COc1ccc(N2CCN(CCC(=O)c3ccc4ccccc4c3)CC2)cc1 | 39 | 69* | 25 | -2 | 22 | 17 | 57*
Cc1ccc(-n2ncc3c(NCC4CCCO4)ncnc32)c(C)c1 (stereo unspecified) | 0 | -2 | -1 | . | 35 | 3 | .
Oc1ccc(/C=N/Nc2cccc3cccnc23)c(O)c1 | -4 | 58* | 19 | 6 | -1 | 26 | 57*
CCOc1cc(/C=C2\SC(=S)N(NC(=O)c3cccnc3)C2=O)ccc1O | 26 | 10 | 17 | -1 | 20 | 28 | .
Cc1cc(NC(=O)CN2C(=O)c3ccccc3S2(=O)=O)no1 | 1 | 2 | -1 | 29 | 1 | 4 | .
Cc1cc(C)cc(OCC(=O)N/N=C/c2ccc([N+](=O)[O-])o2)c1 | 33 | 52* | 33 | -6 | 22 | -1 | 38
COc1ccc(-c2csc3nc(C)n(-n4cccc4)c(=O)c23)cc1 | 5 | 16 | 7 | -5 | 17 | 19 | .
COc1ccc(C2CC(=O)Oc3cc(C)c(Cl)c(C)c32)cc1 (stereo unspecified) | 30 | 51* | 8 | . | -43 | . | 37
COc1ccc(NS(=O)(=O)c2ccc(N3CCCC3)c(NC(=S)Nc3cccc(S(=O)(=O)N(C)C)c3)c2)cc1 | 23 | 52* | 27 | 3 | . | -8 | 78*
Cc1onc(-c2ccccc2)c1C(=O)Nc1ccc(Cl)c(S(=O)(=O)N2CCOCC2)c1 | 14 | 20 | 9 | . | . | . | .
Cc1ccc(N(Cc2ccccc2)C(=O)c2cccc(S(=O)(=O)N3CCOCC3)c2)cc1 | 29 | 33 | 24 | -3 | . | . | .
COc1ccc(NC(=O)c2cc3ccccc3cc2OC)cc1 | -26 | 50* | -19 | 18 | -3 | 20 | 36
SMILES | tim10-1 inh | tim23-1 inh | TIM10 inh | SKKanGAS inh | PfHsp90 set2 | NALP1 inh | tim23-1 conf
Cc1c2c(n3c(nc4ccccc43)c1C#N)N(CCCN(C)C)CC2 | 7 | -3 | -8 | -5 | 35 | 28 | .
COc1ccccc1-n1cc(-c2ccccc2)[nH]c1=S | 11 | 46 | 31 | -3 | -11 | -3 | .
COc1ccccc1C1CC(=O)Oc2cc(C)c(Cl)c(C)c21 (stereo unspecified) | 30 | 52* | 11 | . | -6 | . | 41*
O=C(CN1CCCC1)Nc1ccc(F)c(Cl)c1 | -19 | 2 | -3 | 2 | 10 | 12 | .
Oc1ccccc1/C=N/NC(=S)NC1CC2CCC1C2 (stereo unspecified) | 28 | 66* | 5 | 70* | -50 | 24 | 37
CC(C)NC(=S)N/N=C/c1c[nH]c2ccccc12 | 36 | 56* | 32 | -11 | -38 | 13 | 40*
COc1ccc(C(=O)NCC(C)C)c(OC)c1 | -3 | 72* | 5 | 4 | -8 | 16 | 7
O=C1C=C(c2ccc3[nH]ccc3c2)C[C@@H](c2ccc(Cl)cc2)C1 | 34 | 52* | 27 | . | -67 | . | 46*
Cc1cc(C)nc(SCCN2CCOCC2)n1 | -3 | 2 | 0 | 6 | 5 | 12 | .
CCCCn1c(-c2ccsc2)nc2c1c(=O)[nH]c(=O)n2CCC | 23 | -3 | 0 | -4 | . | 7 | .
Cc1cc(C)c2c(c1)OC(=O)CC2c1ccccc1C (stereo unspecified) | 26 | 54* | -1 | . | -30 | . | 29
O=C(Nc1ccc(Cl)cc1F)C1CCN(S(=O)(=O)c2cccc3nonc23)CC1 | -10 | -3 | -14 | -6 | 0 | 35 | .
CN(Cc1ccco1)c1ncnc2ccc(-c3ccc4c(c3)OCO4)cc12 | 22 | 51* | 7 | . | -10 | . | 42*
O=C(/C=C/c1ccco1)NC(=S)Nc1ccccc1 | 21 | 54* | 5 | 2 | -14 | 24 | 29
Clc1ccccc1CSc1nnc(-c2ccccn2)n1Cc1ccco1 | 31 | 52* | 9 | 0 | -29 | 4 | 54*
CCN=C1S/C(=C\c2ccc(Sc3ccc(Cl)cc3)o2)C(=O)N1CC | 21 | -2 | 4 | -6 | -36 | -1 | .
O=C(NC(=S)Nc1ccc2c(c1)OCO2)c1ccccc1 | -4 | 12 | 18 | 3 | -6 | 1 | .
Cn1c(N)c(C(=O)COC(=O)/C=C/c2ccc(Cl)cc2Cl)c(=O)n(C)c1=O | 5 | 1 | -16 | . | . | . | .
CCOC(=O)c1c(NC(=O)/C=C/C(=O)O)sc(C)c1-c1ccc(Cl)cc1 | 0 | 30 | 2 | 2 | -20 | 10 | .
O=C1c2ccccc2C(=O)N1c1ccc(Br)c2cccnc12 | 22 | 31 | -26 | 0 | -3 | 0 | .
O=C(/C(=C/O)N=Nc1ccc(Cl)cc1)c1ccncc1 | 16 | 62* | -20 | -8 | -43 | -4 | 57*
O=C(N/N=C/c1ccc([N+](=O)[O-])o1)c1cc(-c2ccncc2)nc2ccccc12 | 21 | 8 | 1 | 8 | 47 | 5 | .
O=C(COCc1ccccc1)N[C@@H]1c2ccccc2CC[C@H]1OCc1ccccc1 | 25 | 52* | 17 | . | 15 | . | 38
CCn1cc(Br)c(C(=O)Nc2ccc(Cl)cc2Cl)n1 | 39 | 94* | 20 | 7 | -28 | -10 | 38
